# High-throughput results from PubChem BioAssay.
# Compounds with a hit are over-represented: about 2.3% of the library has one in this group of screens.
# M1 ag: activates human CHRM1 receptor | P11229 | actives 0.33% (n = 360,000) | AID 588814 | activation, % at 3 µM | CHO-K1 hM1, Fluo-8 calcium fluorescence, agonist mode; 0% DMSO, 100% acetylcholine EC100;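 active = activation above the run's mean compound activation plus 3 SD, cut at about 16% in these data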;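 also: peak over basal fluorescence ratio within a 140 s kinetic read after compound addition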
# Target sequence (P11229 whole entry, looked up): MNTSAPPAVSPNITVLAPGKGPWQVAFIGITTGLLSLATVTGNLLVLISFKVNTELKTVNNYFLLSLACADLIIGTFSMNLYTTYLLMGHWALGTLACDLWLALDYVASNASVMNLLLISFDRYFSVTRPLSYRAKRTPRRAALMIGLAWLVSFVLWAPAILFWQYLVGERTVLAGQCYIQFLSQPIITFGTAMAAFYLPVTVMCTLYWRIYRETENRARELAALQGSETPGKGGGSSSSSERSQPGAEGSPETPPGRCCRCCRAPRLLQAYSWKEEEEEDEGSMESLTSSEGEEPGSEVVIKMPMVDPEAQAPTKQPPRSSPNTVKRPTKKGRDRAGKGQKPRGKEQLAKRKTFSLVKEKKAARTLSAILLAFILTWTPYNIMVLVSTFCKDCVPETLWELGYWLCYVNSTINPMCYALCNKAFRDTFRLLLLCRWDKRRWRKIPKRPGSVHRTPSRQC
# M1 PAM: positive allosteric modulators of human M1 muscarinic receptor; activation, % at 3 µM; actives 0.088% (n = 360,000); AID 588819; CHO-K1 hM1, Fluo-8 calcium fluorescence, ACh EC20; 0% = ACh EC20, 100% = maximal ACh; in the data active = activation above about 19%, passing the limit was not always enough
# CHO-K1 Ca ag: nonselective activator or artifact in parental CHO-K1 cells; AID 602248; activation, % at 3 µM; Fluo-8 calcium fluorescence; scaled to maximal ATP response, vehicle zero; actives 0.48% (n = 360,000); in the data active = activation above about 15%;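 also: untransfected CHO-K1 host cells lacking M1 receptor as counterscreen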
# CHO-K1 Ca antag: M1 antagonist counterscreen hit in parental CHO-K1 cells; inhibition, % at 3 µM; ATP-induced calcium, Fluo-8 fluorescence; actives 0.6% (n = 360,000);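 active = inhibition above a per-plate cutoff, the plate's mean sample inhibition plus 3 SD, cut at about 24% in these data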;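 also: 0% = DMSO plus EC80 ATP and 100% = DMSO alone without ATP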
# CHO-K1 Ca PAM: nonselective activator or artifact in parental CHO-K1 calcium assay; AID 602247; actives 0.02% (n = 360,000); ATP EC20, Fluo-8 calcium fluorescence; 0% at ATP EC20, 100% at ATP max; activation, % at 3 µM;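 active = activation above the run cutoff, the mean activation of all test compounds plus 3 SD, cut at about 40% in these data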;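 also: peak over basal fluorescence ratio in a 140 s read after ATP addition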
# M1 antag: antagonists of human M1 muscarinic receptor | P11229 | actives 1.3% (n = 360,000) | inhibition, % at 3 µM | CHO-K1 hM1, Fluo-8 calcium fluorescence, ACh EC80 antagonist;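 active = percent inhibition above its own plate's cutoff, namely the mean of that plate's compound wells plus 3 SD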;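 also: peak over basal fluorescence ratio during 140 s after agonist addition; 0% = ACh EC80 plus DMSO and 100% = DMSO alone without agonist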
# Starred values were filed as active, the others as inactive; . = not tested or not shown.
SMILES,M1 ag,M1 PAM,CHO-K1 Ca ag,CHO-K1 Ca antag,CHO-K1 Ca PAM,M1 antag
COC(=O)c1ccc(CN2CCC(Oc3ccc(C(=O)N4CCCCC4)cc3)CC2)cc1,-4,-22,4,-9,22,97*
NS(=O)(=O)c1ccc(NC(=S)Nc2ccc(OCc3ccccc3)cc2)cc1,-7,4,0,4,5,-1
Cc1ccc2oc(=O)c3cc(C(=O)NCCCN4CCc5ccccc5C4)sc3c2c1,-14,-21,0,-15,18,25*
O=C1NC(=O)C2(CCCC2c2ccccc2)N1 (centres undefined),-3,2,0,-8,12,-4
Cc1cccn2c(=O)c3cc(C(=O)NCCN4CCOCC4)c(=N)n(Cc4ccc(F)cc4)c3nc12,-4,-10,5,-1,-2,22
COC(=O)[C@@]12CCCCN1[C@H](c1ccc(-c3cccc(Cl)c3)c(OC)c1)[C@H]1C(=O)N(C)C(=O)[C@H]12,-5,9,1,-10,15,-6
COc1cc(C(=O)NC(CCSC)C(=O)OCc2cc([N+](=O)[O-])cc3c2OCOC3)cc(OC)c1OC (centres undefined),-2,-8,4,-6,10,26*
CCOC(=O)[C@@H]1[C@H]2COc3ccccc3[C@@H]2N2C(=O)N(c3ccc(C(F)(F)F)cc3)C(=O)[C@@]12C,-4,0,0,-9,2,-1
Cc1nnc(NC(=O)C2c3ccccc3Oc3ccccc32)s1,-5,-11,1,4,2,15
CCOc1cc(C(=O)NC(CC(=O)O)c2ccc(OC3CCCC3)cc2)cc(OCC)c1OCC (centres undefined),-5,10,3,32*,2,-16
CCC(CC)c1nnc(NC(=O)CCNC(=O)c2ccccc2Cl)s1,-2,8,2,-19,10,-8
CCCCCCCCCCCCCCCC[N+](C)(C)Cc1ccc(F)cc1,-8,-24,1,-21,32,44*
CNc1nc2cc([N+](=O)[O-])c([N+](=O)[O-])cc2nc1NC,2,-11,18*,39*,-8,30*
O=C(c1cc(-c2ccncc2)nc2ccc(Cl)cc12)N1CCN(Cc2ccc3c(c2)OCO3)CC1,-2,-5,6,-8,9,22
O=C(Cc1cccs1)N1CCN(S(=O)(=O)c2cc(Cl)ccc2Cl)CC1,8,16,-1,0,12,-4
CCCc1nnc(NC(=O)CSc2nc3ccccc3[nH]2)s1,-3,-3,-1,30*,-14,-8
Cc1c(Br)c([N+](=O)[O-])nn1CC(=O)N1CCc2ccccc2C1,-9,-2,0,10,5,7
N#C/C(=C\c1ccc(O)c([N+](=O)[O-])c1)c1nc2ccccc2s1,2,-10,14,29*,-10,18
CC1CCCN(CCCOc2ccc(Cl)cc2Br)C1 (centres undefined),-13,-17,1,-2,23,13
COc1ccccc1C(CNC(=O)c1ccc(NS(=O)(=O)c2ccc3c(c2)OCCO3)cc1)N(C)C (centres undefined),8,-15,0,15,-20,40*
Cc1nc2c(s1)sc1ccccc12,-5,1,0,24*,-9,-4
COc1ccc([C@H]2CC(=O)C=C(c3ccc(F)cc3OCc3ccccc3)C2)cc1OC,-1,-15,2,16,1,50*
CO/N=C/c1ccc(Sc2ccccc2)c([N+](=O)[O-])c1,0,8,-1,25*,-6,-3
CCOC(=O)[C@]12CCC=C1N(Cc1ccco1)C(=O)[C@H](CC(=O)NCC13CC4CC(CC(C4)C1)C3)C2,.,.,1,-20,12,.
CCCn1c2ccc(C)cc2c2nnc(SCCN3CCCCC3)nc21,-10,-20,0,-14,-7,20
SMILES,M1 ag,M1 PAM,CHO-K1 Ca ag,CHO-K1 Ca antag,CHO-K1 Ca PAM,M1 antag
O=C(CCCOc1ccc(Cl)cc1Cl)NCCc1ccccn1,-8,2,1,-17,2,-4
O=C(CSc1nc2ccccc2o1)Nc1ccc(N2CCOCC2)c(Cl)c1,-2,-8,13,28*,0,25
O=C(NC(c1ccc(-c2ccccc2)cc1)c1cnccn1)C1CCN(Cc2cccs2)CC1 (centres undefined),-5,-3,2,24*,-5,12
O=C(NN1C(=O)C2C(c3ccccc3)C=CC(c3ccccc3)C2C1=O)c1ccccc1 (centres undefined),-11,-27,5,-11,28,46*
CN1CCN(c2ccc(CNC(=O)c3ccco3)cc2)CC1,-5,4,18*,6,6,-5
CCc1nc2c(OCc3c(C)noc3C)cccn2c1N(C=O)Cc1ccc(OC)cc1,-4,6,-1,-10,41*,-14
CC(=O)Nc1ccc(-n2c(=O)c3ccccc3c3ccccc3c2=O)cc1,-1,5,0,-14,0,-6
COC(=O)c1c(Sc2ccccc2)c2ccccc2n1C,35*,-8,0,-18,6,-1
CC(C)n1ncc2c(C(=O)N3CCN(Cc4ccc(Br)s4)CC3)cc(C3CC3)nc21,-6,2,-1,-4,-5,-4
CCN(CC(=O)Nc1cc(Cl)ccc1C)C(=O)C1CCN(c2ncnc3sc(C)c(C)c23)CC1,-2,-19,5,4,-11,37*
Cc1cccc(NC(=O)CSc2nc3ccccc3c(=O)n2C)c1C,2,-20,12,15,-9,33*
COc1ccccc1NC(=S)NC(=O)Cc1ccc(Cl)cc1,6,-6,0,-3,-14,13
O=C(Nc1cccc(F)c1)c1c(F)c(F)c(F)c(F)c1F,-1,-10,6,24*,-6,16
O=C(Nc1ccccc1)Nc1ccc(Cl)c(S(=O)(=O)N2CCOCC2)c1,3,-11,18*,10,-7,23
CCN1CCN(c2oc(/C=C/c3ccccc3)nc2C#N)CC1,-6,8,0,10,-13,-8
COc1cc(-c2ccc3oc(-c4cccc(C)c4)c(C#CC4(O)CCCCC4)c3c2)cc(OC)c1OC,1,4,0,8,-3,2
CCc1ccccc1NC(=S)NC1CC2CCC(C1)N2Cc1ccco1 (centres undefined),-7,6,0,1,-7,-24
CC(O)(C#CCN1CCCCC1)c1ccccc1 (centres undefined),-8,-19,0,-2,-1,30
c1ccc(COc2ccc(Nc3ncnc4nc[nH]c34)cc2)cc1,10,1,1,24*,0,-3
O=C(N/N=C/c1cccnc1)/C(=C\c1cccs1)NC(=O)c1ccccc1,-3,-1,19*,-1,17,5
COc1ccccc1C(=O)NCCC(=O)NC1CCCC(C)C1C (centres undefined),-2,6,4,-12,20,-7
CC1CCCC(NC(=O)COC(=O)/C=C/c2ccc(S(=O)(=O)N3CCOCC3)cc2)C1C (centres undefined),-1,7,19*,3,3,-16
